Laboratory results reported in PubChem BioAssay (NCI).
This is part of a sample that, as a whole, favours compounds with a hit. Of some 83,000 tested, about 20% had one in any assay.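 Interpretation: 100, growth as untreated; towards 0, rising growth inhibition; 0, no net growth; 0 to -100, cell death. Compounds scoring below 10 were considered active.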 Unmarked numbers belong to inactive results. The source made the active and inactive calls.

Each compound was assayed on SNB-19 CNS (assay: NCI-60 one-dose screen, 48 h (100 = growth as untreated, 0 = no growth, -100 = all killed)). Conditions: 10 µM unless noted.
`O=C(Nc1cccc(Cl)c1)Nc1nc2cc([N+](=O)[O-])ccc2o1` showed a growth of 31.3%. `COc1ccc(NC(=O)CCCCCCNC(=O)C(O)(O)C(F)(F)F)cc1` was tested, and the growth was 66.8%. With `CC(=O)N(O)CCCCCNC(=O)CCC(=O)N(O)CCCCCNC(=O)CCC(=O)N(O)CCCCCN(CCCCCCCCCC[P+](c1ccccc1)(c1ccccc1)c1ccccc1)CCCCCCCCCC[P+](c1ccccc1)(c1ccccc1)c1ccccc1` the growth was 17.2%. `Cc1cc(Br)ccc1-n1cc(C#N)c(N)c1C(=O)c1ccc(Br)cc1` gave a growth of 96.3%. In the case of `CN(C)S(=O)(=O)c1ccc(-c2nc(C(Cl)Cl)nc3cc(-c4ccccc4)nn23)cc1`, the growth was 85.2%. Work on `CN1CCN(c2ccc(Nc3nc(NCCNC(=O)c4ccc(F)cc4)c4sccc4n3)cc2)CC1` yielded a growth of 91.8%. For `O=[N+]([O-])c1ccc(NC(=S)NNC(=S)Nc2ccc(Br)cc2)cc1`, the growth was 98.6%. `C/C(=N\NC(=O)/C=C/CC(=O)O)c1nnn(-c2ccc([N+](=O)[O-])cc2)c1C` was tested, and the growth was 98.3%. For `CN1CCN(c2ccc(Nc3nc(NCCCNS(=O)(=O)c4ccc(F)cc4)c4sccc4n3)cc2)CC1`, the growth was 74.5%. In the case of `N#CC1=C2NCCCNc3oc(nc3C#N)Cc3ccccc3CC(=N1)O2`, the growth was 93.2%. `COc1ccccc1/C=C1\Oc2ccc(O)c(O)c2C1=O` showed a growth of 86.4%. Work on `COc1ccc(NC2=C(Br)C(=O)C(C)=C(C)C2=O)cc1OC` yielded a growth of 84.9%. With `O=C(Nc1ccc(N=Cc2c(O)[nH]c3ccccc23)cc1)Nc1ccc(S(=O)(=O)Nc2ncccn2)cc1` the growth was 101%. Work on `NC(=O)c1c(NC(=O)c2ccc(C(F)(F)F)cc2)sc2c1CCC(=O)C2` yielded a growth of 16.3%. `O=C(/C=C/c1cccc(Br)c1)c1cccc(OCCCCOc2cccc(C(=O)/C=C/c3cccc(Br)c3)c2)c1` was tested, and the growth was 94.3%. For `O=C(CCCCCCNC(=O)c1csc(Br)n1)NO`, the growth was 59.7%. `CC1CC(=O)C2=C(C1)Nc1ccc(Br)cc1CC2c1c[nH]c2ccc(Br)cc12` (configuration not stated) was tested, and the growth was 54.7%. `C#CCN(C)CCCOc1ccc(NCc2ccc(C(=O)NO)cc2)cc1Cl` gave a growth of 35.2%. In the case of `CC(=O)Nc1nc(C)c(-c2csc(Nc3ccccc3)n2)s1`, the growth was 35.8%. `Cc1csc(/N=C(N)/N=C(\N)c2cccc(C#N)c2)n1` was tested, and the growth was 72.3%. With `Clc1cccc(/C=N/Nc2nc(N/N=C/c3cccc(Cl)c3)nc(N3CCCCC3)n2)c1` the growth was 98.6%. In the case of `O=C1[C@H]2Cc3c([nH]c4ccccc34)[C@H](c3ccc(Br)cc3)N2C(=O)CN1C1CCN(CC2CCCCC2)CC1`, the growth was 83.3%. `Cc1[nH]c(C(=O)Nc2ccc(C(=O)NCC3CCNCC3)cc2OC(C)C)c(Cl)c1Cl` showed a growth of 64.2%. `CCN(CC)S(=O)(=O)c1ccc(-c2nc(C(Cl)Cl)nc3cc(-c4ccc(F)cc4)nn23)cc1` was tested, and the growth was 40.2%. `C/C(=N/N)c1nnn(-c2ccc(Br)cc2)c1C` showed a growth of 97.9%. Work on `CC1=C(C)C(=O)C(Nc2cccc(C)c2)=C(Br)C1=O` yielded a growth of 101%. `Cc1ccc(C(=O)Nc2ccc(CNCCN3CCNCC3)c(C(F)(F)F)c2)cc1C#Cc1cnc2cccnn12` was tested, and the growth was 8.65% (active).

The compounds below were run on U251 CNS in the same assay as above. Conditions: 10 µM unless noted.
For `C#C[C@]1(O)CC[C@H]2[C@@H]3CC=C4c5sc(Nc6cc(C)cc(C)c6)nc5CC[C@]4(C)[C@H]3CC[C@@]21C`, the growth was 8.96% (active). Compound `CCCC[n+]1ccc(SCC(=O)n2ccc3ccccc32)c2ccccc21` has a growth of 89.3%. For `CC(C)(C)c1cc(NC(=O)Nc2ccc(-c3cn4c5c(sc4n3)CCc3cn(CCCN4CCCCC4)cc3-5)cc2)no1`, the growth was -86.3% (active). Compound `CCCCCCNC(=O)Oc1ccc(/C(=C(/C)c2ccc(OC)cc2)c2ccc(OCCN3CCCCCC3)cc2)cc1` has a growth of 19.6%. With `Cn1cc(-c2cc3ncnc(Nc4ccc(CC(=O)Nc5nc(C(C)(C)C)cs5)cc4)c3s2)cn1` the growth was 66%. Work on `O=C(CCCCCC/C=C\c1csc(Br)n1)NO` yielded a growth of 91.4%. `COc1ccc(C(=O)c2c(N)c(C#N)cn2-c2ccc(Cl)cc2Cl)cc1` gave a growth of 99.2%. `Cc1ccc2c(n1)C(=O)C(Cl)=C(Nc1cccc(C(F)(F)F)c1)C2=O` showed a growth of 95.7%. In the case of `O=C1[C@H]2Cc3c([nH]c4ccccc34)[C@H](c3ccc(Cl)cc3)N2C(=O)CN1C1CCN(CC2CCCCC2)CC1`, the growth was 49.2%. In the case of `COc1ccc(/C=N/NC(=O)c2c(N)nn(C)c2Nc2ccccc2)cc1`, the growth was 33.3%. `Fc1ccc2nc(-c3cnn4cccnc34)sc2c1` was tested, and the growth was 75.8%. In the case of `O=C(/C=C/c1cccc(F)c1)c1cccc(OCCCCOc2cccc(C(=O)/C=C/c3cccc(F)c3)c2)c1`, the growth was 105%. `O=C(COc1ccc(/C=C2\C(=O)Nc3ccc(Cl)cc32)cc1)Nc1ccc(Cl)cc1` was tested, and the growth was 5.92% (active). `O=C(Nc1cccc(Cl)c1)Nc1nc2cc([N+](=O)[O-])ccc2o1` gave a growth of 23.3%. `COc1ccc(NC(=O)CCCCCCNC(=O)C(O)(O)C(F)(F)F)cc1` showed a growth of 39.7%. For `CC(=O)N(O)CCCCCNC(=O)CCC(=O)N(O)CCCCCNC(=O)CCC(=O)N(O)CCCCCN(CCCCCCCCCC[P+](c1ccccc1)(c1ccccc1)c1ccccc1)CCCCCCCCCC[P+](c1ccccc1)(c1ccccc1)c1ccccc1`, the growth was 6.66% (active). Compound `Cc1cc(Br)ccc1-n1cc(C#N)c(N)c1C(=O)c1ccc(Br)cc1` has a growth of 99.9%. For `CN(C)S(=O)(=O)c1ccc(-c2nc(C(Cl)Cl)nc3cc(-c4ccccc4)nn23)cc1`, the growth was 66.2%. `CN1CCN(c2ccc(Nc3nc(NCCNC(=O)c4ccc(F)cc4)c4sccc4n3)cc2)CC1` was tested, and the growth was 37%. For `O=[N+]([O-])c1ccc(NC(=S)NNC(=S)Nc2ccc(Br)cc2)cc1`, the growth was 88.4%. With `C/C(=N\NC(=O)/C=C/CC(=O)O)c1nnn(-c2ccc([N+](=O)[O-])cc2)c1C` the growth was 100%. `CN1CCN(c2ccc(Nc3nc(NCCCNS(=O)(=O)c4ccc(F)cc4)c4sccc4n3)cc2)CC1` was tested, and the growth was 15.7%. For `N#CC1=C2NCCCNc3oc(nc3C#N)Cc3ccccc3CC(=N1)O2`, the growth was 96.1%. Work on `COc1ccccc1/C=C1\Oc2ccc(O)c(O)c2C1=O` yielded a growth of 86.8%. In the case of `COc1ccc(NC2=C(Br)C(=O)C(C)=C(C)C2=O)cc1OC`, the growth was 84%. With `O=C(Nc1ccc(N=Cc2c(O)[nH]c3ccccc23)cc1)Nc1ccc(S(=O)(=O)Nc2ncccn2)cc1` the growth was 103%. In the case of `NC(=O)c1c(NC(=O)c2ccc(C(F)(F)F)cc2)sc2c1CCC(=O)C2`, the growth was 7.99% (active). `O=C(/C=C/c1cccc(Br)c1)c1cccc(OCCCCOc2cccc(C(=O)/C=C/c3cccc(Br)c3)c2)c1` showed a growth of 105%. `O=C(CCCCCCNC(=O)c1csc(Br)n1)NO` showed a growth of 49.3%. Work on `CC1CC(=O)C2=C(C1)Nc1ccc(Br)cc1CC2c1c[nH]c2ccc(Br)cc12` (configuration not stated) yielded a growth of 53.1%. `C#CCN(C)CCCOc1ccc(NCc2ccc(C(=O)NO)cc2)cc1Cl` gave a growth of 20%. `CC(=O)Nc1nc(C)c(-c2csc(Nc3ccccc3)n2)s1` was tested, and the growth was 40.8%. `Cc1csc(/N=C(N)/N=C(\N)c2cccc(C#N)c2)n1` showed a growth of 64.7%. Compound `Clc1cccc(/C=N/Nc2nc(N/N=C/c3cccc(Cl)c3)nc(N3CCCCC3)n2)c1` has a growth of 91.7%. In the case of `O=C1[C@H]2Cc3c([nH]c4ccccc34)[C@H](c3ccc(Br)cc3)N2C(=O)CN1C1CCN(CC2CCCCC2)CC1`, the growth was 55.9%. In the case of `Cc1[nH]c(C(=O)Nc2ccc(C(=O)NCC3CCNCC3)cc2OC(C)C)c(Cl)c1Cl`, the growth was 8.95% (active). `CCN(CC)S(=O)(=O)c1ccc(-c2nc(C(Cl)Cl)nc3cc(-c4ccc(F)cc4)nn23)cc1` was tested, and the growth was 17.7%. `C/C(=N/N)c1nnn(-c2ccc(Br)cc2)c1C` was tested, and the growth was 98.6%. `CC1=C(C)C(=O)C(Nc2cccc(C)c2)=C(Br)C1=O` was tested, and the growth was 101%. `Cc1ccc(C(=O)Nc2ccc(CNCCN3CCNCC3)c(C(F)(F)F)c2)cc1C#Cc1cnc2cccnn12` was tested, and the growth was -6.31% (active).
